This is part of a sample that, as a whole, favours compounds with a hit. Of some 83,000 tested, about 20% had one in any assay.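 Step 1: grow cells in 96-well plates. Step 2: add test compound at a single concentration. Step 3: incubate 48 h. Step 4: record percent growth.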 Activity calls are given as the source filed them. Rule for the calls: active = growth percent below 10; inactive = the rest.
tested on: OVCAR-5 ovarian; experiment: NCI-60 one-dose screen, 48 h (100 = growth as untreated, 0 = no growth, -100 = all killed); conditions: 10 µM unless noted

SMILES	growth
CCCCNc1ccc2c3c(cccc13)C(=O)N(c1cccc(-c3nn(-c4ccccc4)cc3-c3nc4ccccc4s3)c1)C2=O	104% (inactive)
COc1ccc(-c2cc(-c3cc(OC)c(OC)c(OC)c3)[nH]c(=O)c2C#N)cc1	79.1% (inactive)
COc1cc(C2CC(c3ccc(Cl)cc3)=Nc3c(N)nc(N)nc3N2)ccc1Oc1nc(Nc2ccc(F)cc2)nc(N(C)C)n1 (stereo not drawn)	96.6% (inactive)
O=C(O)CC1S/C(=N/N=C/c2nc3ccccc3s2)NC1=O (stereo not drawn)	123% (inactive)
Cc1ccc(S(=O)(=O)N(CCn2ccnc2[N+](=O)[O-])CCn2ccnc2[N+](=O)[O-])cc1	103% (inactive)
N#CCc1nnc(NC(=O)c2ccc(-n3c(=O)[nH]c4ccccc4c3=O)cc2)s1	96.7% (inactive)
O=C(N/N=C/c1ccc(Br)o1)c1[nH]c2ccc(Br)cc2c1-c1ccccc1	-21.8% (active)
COc1ccc(N=Nc2c(N)nn3c(-c4ccc([N+](=O)[O-])cc4)ccnc23)cc1	113% (inactive)
Cn1cc(-c2cc(N)n3nc(-c4c[nH]c5ccc(Cl)cc45)cc3n2)c2cc(Br)cnc21	-61.2% (active)
CN1C(=O)C2(C(C#N)=C(c3ccc(Cl)cc3)Nc3c2c(-c2ccccc2)nn3-c2ccccc2)c2ccccc21 (stereo not drawn)	96% (inactive)
Cc1nn(-c2ccccc2)c2nc(C)n(C(=O)N/N=C/c3ccccc3)c(=O)c12	101% (inactive)
CN1CCN(CCS(=O)(=O)Nc2cc(-c3ccc4ncnc(Nc5ccc(F)c(Cl)c5)c4c3)cnc2Cl)CC1	16% (inactive)
COc1cc(C2CC(c3ccc(C(F)(F)F)cc3)=Nc3c(N)nc(N)nc3N2)ccc1Oc1nc(Nc2ccc(F)cc2)nc(N(C)C)n1 (stereo not drawn)	89.1% (inactive)
COc1ccc2[nH]c(=O)c(CSc3ccccc3Nc3nccc(-c4ccc5c(c4)OCO5)n3)cc2c1	103% (inactive)
Cc1cc(=O)oc2cc(OCC(O)CNN3C(=O)c4cccc5c(N6CCN(C)CC6)ccc(c45)C3=O)ccc12 (stereo not drawn)	112% (inactive)
CC[C@]12C=CCN3CC[C@]4(C(=C(C(=O)OC)C1)Nc1cc(OC)c([C@@H]5[C@H]6O[C@H]6[C@@]6(CC)CC(C(=O)OC)=C7Nc8cc(OC)ccc8[C@@]78CCN5[C@@H]68)cc14)[C@@H]32	93.2% (inactive)
C#CCCCNCCNc1ccnc2cc(Cl)ccc12	64.3% (inactive)
CCOC(=O)/C(F)=C/C1CC1C(c1ccccc1)c1ccccc1 (stereo not drawn)	102% (inactive)
S=C(NCCc1ccccc1)Nc1ccc(OCc2nc3ccc(Cl)cc3[nH]2)cc1	30.5% (inactive)

SMILES	growth
Cc1ccc(C(=O)C[n+]2cccc3c4ccccc4ccc32)cc1	31.3% (inactive)
CCCn1c(NC(=O)c2cccc(C(N)=O)c2)nc2cc(CN3CCCCC3)ccc21	99% (inactive)
CCC(=O)c1c2c(c3ccc4c5ccccc5ccc4n13)C(=O)c1ccccc1C2=O	122% (inactive)
O=C1/C(=C/c2cnc(-c3ccccc3)s2)SC(=S)N1Cc1ccc2c(c1)OCO2	99.4% (inactive)
O=c1[nH]c2ccccc2cc1COc1ccc(Nc2nccc(-c3ccc(Cl)cc3)n2)cc1	106% (inactive)
O=C(/C=C1\C(=O)N(Cc2ccccc2)c2ccccc21)c1cc2ccccc2oc1=O	116% (inactive)
COc1ccc(NC(=O)Cn2c(/C=C/c3cccc(Br)c3)nc3ccccc3c2=O)cc1	47.6% (inactive)
O=c1ccc(Cn2c(C(F)(F)F)cc3c(Cl)ncnc32)c[nH]1	126% (inactive)
CCCCC[C@@H]1C/C=C(\C)[C@@H](O)C(C)(C)C(=O)[C@@H](C)/C=C(\C)[C@@H]2C[C@H](O)C[C@](O)(CC(=O)O1)O2	78% (inactive)
COc1cc(NC(=O)CSc2nnc(-c3ccc(-c4nc5ccc(Cl)cc5[nH]4)cc3)o2)cc(OC)c1OC	71.4% (inactive)
Cc1ccc(C2CC(c3ccc(S(=O)(=O)NCCNc4nc(N(C)C)nc(N5CCOCC5)n4)cc3)=Nc3c(N)nc(N)nc3N2)cc1 (stereo not drawn)	90% (inactive)
CCCCNC(=S)Nc1ccc(OCc2nc3ccc(Cl)cc3[nH]2)cc1	28.2% (inactive)
Nc1nn2c(-c3cc4cc(Br)ccc4oc3=O)ccnc2c1N=Nc1ccc(S(N)(=O)=O)cc1	112% (inactive)
OCCn1cc(-c2nc3ccc4[nH]ncc4c3c3c2CCCC3)cn1	97.8% (inactive)
CN(C)CCCc1ccc(Nc2cnn(C)c(=O)c2Cl)cc1	126% (inactive)
Nc1cc2ccccc2c(=O)n1NC(=O)c1ccccc1	107% (inactive)
Cn1cc(-c2cc(N)n3nc(-c4c[nH]c5ccccc45)cc3n2)c2cc(Cl)ccc21	-65.9% (active)
O=C(NC(=S)N1CCN(c2ncnc3c2cnn3-c2ccccc2)CC1)c1ccc(Br)cc1	81.8% (inactive)
O=C(N/N=C/c1ccc(B(O)O)s1)c1[nH]c2ccc(Br)cc2c1-c1ccccc1	-97.6% (active)
